Laboratory results from the supplement of paper PMC8728848.
This is one part of a sample in which the strongest signals are shown more often than they occur.

Legend:
Assay in all cases: glycan array binding signal (z-score within array); higher = stronger binding
Conditions in all cases: glycan notation: IUPAC condensed, linker removed
Fuc(a1-2)Gal = biological target: Fuc(a1-2)Gal
Outline: (§1)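 Glycan array data came from 3228 arrays in the Consortium for Functional Glycomics database, and only arrays with an available protein sequence were kept. Glycan names were put into IUPAC-condensed notation, and columns mapping to the same glycan were averaged. The binding signal is a within-array Z-score, averaged across arrays of one protein sequence run at different concentrations or buffers and across linkers. A negative Z-score can be read as non-binding.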

Fuc(a1-2)Gal(b1-3)GlcNAc = biological target: Fuc(a1-2)Gal(b1-3)GlcNAc
Outline: as §1

Fuc(a1-2)Gal(b1-4)Glc6S = biological target: Fuc(a1-2)Gal(b1-4)Glc6S
Outline: as §1

[1] = biological target: Fuc(a1-2)Gal(b1-4)[Fuc(a1-3)]GlcNAc(b1-2)Man(a1-3)[Fuc(a1-2)Gal(b1-4)[Fuc(a1-3)]GlcNAc(b1-2)Man(a1-6)]Man(b1-4)GlcNAc(b1-4)[Fuc(a1-6)]GlcNAc
Outline: as §1

[2] = biological target: Fuc(a1-2)Gal6S(b1-3)GlcNAc
Outline: as §1

[3] = biological target: Fuc(a1-2)[GalNAc(a1-3)]Gal(b1-4)GlcNAc
Outline: as §1

[4] = biological target: Fuc(a1-2)[GalNAc(a1-3)]Gal(b1-4)GlcNAc(b1-2)Man(a1-3)[Fuc(a1-2)[GalNAc(a1-3)]Gal(b1-4)GlcNAc(b1-2)Man(a1-6)]Man(b1-4)GlcNAc(b1-4)[Fuc(a1-6)]GlcNAc
Outline: as §1

[5] = biological target: Fuc(a1-3)[Gal(b1-4)]GlcNAc(b1-6)GalNAc
Outline: as §1

[6] = biological target: Gal(a1-3)Gal(b1-3)GlcNAc(b1-3)GalNAc
Outline: as §1

[7] = biological target: Gal(a1-4)Gal(b1-3)GlcNAc(b1-2)Man(a1-3)[Gal(a1-4)Gal(b1-3)GlcNAc(b1-2)Man(a1-6)]Man(b1-4)GlcNAc(b1-4)GlcNAc
Outline: as §1

[8] = biological target: Gal(b1-3)GlcNAc(b1-2)Man(a1-3)[Gal(b1-3)GlcNAc(b1-2)Man(a1-6)]Man(b1-4)GlcNAc(b1-4)[Fuc(a1-6)]GlcNAc
Outline: as §1

[9] = biological target: Gal(b1-3)GlcNAc(b1-6)[Gal(b1-3)]GalNAc
Outline: as §1

[10] = biological target: Gal(b1-4)GalNAc(a1-3)[Fuc(a1-2)]Gal(b1-4)GlcNAc
Outline: as §1

Gal(b1-4)GlcNAc(b1-2)Man = biological target: Gal(b1-4)GlcNAc(b1-2)Man
Outline: as §1

[11] = biological target: Gal(b1-4)GlcNAc(b1-2)Man(a1-3)[Man(a1-6)]Man(b1-4)GlcNAc(b1-4)GlcNAc
Outline: as §1

[12] = biological target: Gal(b1-4)GlcNAc(b1-3)Gal(b1-3)GlcNAc
Outline: as §1

[13] = biological target: Gal(b1-4)GlcNAc(b1-3)Gal(b1-4)GlcNAc(b1-3)Gal(b1-4)GlcNAc(b1-2)[Gal(b1-4)GlcNAc(b1-3)Gal(b1-4)GlcNAc(b1-3)Gal(b1-4)GlcNAc(b1-6)]Man(a1-6)[Gal(b1-4)GlcNAc(b1-3)Gal(b1-4)GlcNAc(b1-3)Gal(b1-4)GlcNAc(b1-2)Man(a1-3)]Man(b1-4)GlcNAc(b1-4)[Fuc(a1-6)]GlcNAc
Outline: as §1

[14] = biological target: Gal(b1-4)GlcNAc(b1-3)Gal(b1-4)GlcNAc(b1-3)Gal(b1-4)GlcNAc(b1-3)Gal(b1-4)GlcNAc(b1-2)[Gal(b1-4)GlcNAc(b1-3)Gal(b1-4)GlcNAc(b1-3)Gal(b1-4)GlcNAc(b1-3)Gal(b1-4)GlcNAc(b1-6)]Man(a1-6)[Gal(b1-4)GlcNAc(b1-3)Gal(b1-4)GlcNAc(b1-3)Gal(b1-4)GlcNAc(b1-3)Gal(b1-4)GlcNAc(b1-2)Man(a1-3)]Man(b1-4)GlcNAc(b1-4)[Fuc(a1-6)]GlcNAc
Outline: as §1

[15] = biological target: Gal(b1-4)GlcNAc(b1-3)Gal(b1-4)GlcNAc(b1-3)Gal(b1-4)GlcNAc(b1-3)Gal(b1-4)GlcNAc(b1-3)Gal(b1-4)GlcNAc(b1-2)[Gal(b1-4)GlcNAc(b1-3)Gal(b1-4)GlcNAc(b1-3)Gal(b1-4)GlcNAc(b1-3)Gal(b1-4)GlcNAc(b1-3)Gal(b1-4)GlcNAc(b1-6)]Man(a1-6)[Gal(b1-4)GlcNAc(b1-3)Gal(b1-4)GlcNAc(b1-3)Gal(b1-4)GlcNAc(b1-3)Gal(b1-4)GlcNAc(b1-3)Gal(b1-4)GlcNAc(b1-2)Man(a1-3)]Man(b1-4)GlcNAc(b1-4)[Fuc(a1-6)]GlcNAc
Outline: as §1

[16] = biological target: Gal(b1-4)GlcNAc(b1-3)Gal(b1-4)[Fuc(a1-3)]GlcNAc(b1-3)Gal(b1-4)[Fuc(a1-3)]GlcNAc
Outline: as §1

[17] = biological target: Gal(b1-4)GlcNAc(b1-3)[Gal(b1-4)GlcNAc(b1-6)]Gal(b1-4)GlcNAc
Outline: as §1

[18] = biological target: Gal(b1-4)GlcNAc(b1-6)[Gal(b1-4)GlcNAc(b1-3)]GalNAc
Outline: as §1

[19] = biological target: Gal3S(b1-3)[Fuc(a1-4)]GlcNAc
Outline: as §1

Gal3S6S(b1-4)GlcNAc6S = biological target: Gal3S6S(b1-4)GlcNAc6S
Outline: as §1

Gal4S6S(b1-4)GlcNAc = biological target: Gal4S6S(b1-4)GlcNAc
Outline: as §1

Gal6P(b1-4)GlcNAc = biological target: Gal6P(b1-4)GlcNAc
Outline: as §1

[20] = biological target: GlcNAc(b1-2)Gal(b1-3)GalNAc
Outline: as §1

[21] = biological target: GlcNAc(b1-2)[GlcNAc(b1-4)]Man(a1-3)[GlcNAc(b1-2)Man(a1-6)]Man(b1-4)GlcNAc(b1-4)GlcNAc
Outline: as §1

[22] = biological target: GlcNAc(b1-3)Gal(b1-4)GlcNAc(b1-3)Gal(b1-4)GlcNAc(b1-3)Gal(b1-4)GlcNAc(b1-2)[GlcNAc(b1-3)Gal(b1-4)GlcNAc(b1-3)Gal(b1-4)GlcNAc(b1-3)Gal(b1-4)GlcNAc(b1-6)]Man(a1-6)[GlcNAc(b1-3)Gal(b1-4)GlcNAc(b1-3)Gal(b1-4)GlcNAc(b1-3)Gal(b1-4)GlcNAc(b1-2)Man(a1-3)]Man(b1-4)GlcNAc(b1-4)[Fuc(a1-6)]GlcNAc
Outline: as §1

GlcNAc(b1-3)Man = biological target: GlcNAc(b1-3)Man
Outline: as §1

B1: Cp ZmpB (Clostridium perfringens), Q0TR08 (protein)
chain: MNKRKIAAIILATMITNLSATTIDVLAQELNTKNNSKVEVSHDDESHQARVSKFDLYNSDKLDAYNQEFQVSRSNIKSINNNGGKYNSSTIDKAIDGNLETHWETGKPNDANFTNEVVVTFNEITNIDRIVYSARRDSARGKGFAKEFEIYASLKDEGDDFNLVSSGEYTESTRDLVEIKFNPTDFKRLKFKFKKADQNWASAAEFMFYKEDKLNEKFNGLFTDSSMNKVSEEFNTLEKLNAFENELKDHPIYDLYKEGLNNARAILTETSENPTKATLGQITYNLNDDYNNQYRMPYKNIKAIKNNGRHYAAQNIEKAIDNDVNTYWETGTLNSSSFNNEVEVEFNDLVTLDRIVYGSRQSDLKGFAEEVYIYASRTSKGDTYKLVATGAHEATKGLVEAKFEPTEFKRVKFKFKKSKQNSATLNELMFYKPDEVYSSIPKLFTDGTMSELSEEFNSLEKINAFKEKAKNHPLYNDFNETIELAESLISNPRKEDVLELEMRGDSISEAKKRKVWNFQDWQITGLSARAGDKITVYVDVAEGDPTPTLLYKQSLTQHGGATSFQLKPGKNEITIPEINYESNGIPKDVIQGGDLFFTNYKSDSQKRAPKVRIEGASKYPVFILGKSDENEVMKELEAYVEKIKAEPKTTPNIFAVSSNKSLEFVQATYALDWYKKNNKTPKYTAEQWDQYIADAMGFWGFDNSKDVNSDFNFRIMPMVKNLSGGAFMNAGNGVIGIRPGNQDAILAANKGWGVAHELGHNFDTGGRTIVEVTNNMMPLFFESKYKTKTRITDQNIWENNTYPKVGLDDYSNNELYNKADSTHLAQLAPLWQLYLYDNTFYGKFERQFRERDFGNKNREDIYKSWVVAASDAMELDLTEFFARHGIRVDDKVKEDLAKYPKPDKKIYYLNDLAMNYKGDGFTENAKVSVSTSGSNGNIKLSFSVDDENKDNILGYEIRRDGKYVGFTSNDSFVDTKSNLDEDGVYVVTPYDRKLNTLNPIEVNALQPTLSVNPVITLALGEEFNEEEYIVAKDIKGNSLSESVKVKSSNVNTSKVGEYEVLYSLEDSKGNEYTKTSKVNVVSRKEYMSDLTPKQSSNGWGTVRKDKSISGGVIGLTRDGDFVDYNKGLGLHSNAEYVYDLEGKDYDYFESYVGVDKAMSSRPASSVIFKVLVDGEEKFNSGVMRSTTPQKYVKVDVKNAKELKLIVNDAGDGDSSDHASFGDAKLATLSSKPIIKGENLAYSMDEKVDLMKGITATDIEDGNITSKVQIKSSDFVEGKSGIFTVVYSVTDSDGLTSECSRTIAVTDKETQLSDLNWKSATIGSGSVRKDRAVSGNQIRLLNEDNSVETFAKGIGTHSYSEIVYNSEGYDIFDTWVGIDRHVADKKVSSVKFKVYVDGELKAETDVMRIDTPKKRLVVDVRNSKEIKLVVDVADNGNNWDHADWADAKFRNLAEYDASELNKAIEEAKKLDLNNYTEESSEALKNAISKGEEALLSKDKETINSALEELNKEMNSLVKVDLNAVINIPDKYLLKSIQNQLNKTGDITLGDMYSLTTLTLSGVEDLTGLENAKNLETLNMDYNEVKDLRPLSKLKKLNTLNAQEQFIAAGELKPSNGKVIGDSKVYNREGKNVAKTIRVVDKNGNTILEQDAKDEFTINTKDLSSGLYGVHVLFEDEGFSGVMFYLFNV
glycan array binding signal (z-score) (Fuc(a1-2)Gal): 22.4
glycan array binding signal (z-score) (Fuc(a1-2)Gal(b1-3)GlcNAc): -0.148
glycan array binding signal (z-score) (Fuc(a1-2)Gal(b1-4)Glc6S): -0.219
glycan array binding signal (z-score) [1]: -0.251
glycan array binding signal (z-score) [2]: -0.122
glycan array binding signal (z-score) [3]: -0.068
glycan array binding signal (z-score) [4]: -0.353
glycan array binding signal (z-score) [5]: -0.181
glycan array binding signal (z-score) [6]: -0.001
glycan array binding signal (z-score) [7]: -0.252
glycan array binding signal (z-score) [8]: -0.193
glycan array binding signal (z-score) [9]: 0.823
glycan array binding signal (z-score) [10]: 0.022
glycan array binding signal (z-score) (Gal(b1-4)GlcNAc(b1-2)Man): 0.161
glycan array binding signal (z-score) [11]: -0.033
glycan array binding signal (z-score) [12]: 1.39
glycan array binding signal (z-score) [13]: -0.102
glycan array binding signal (z-score) [14]: -0.093
glycan array binding signal (z-score) [15]: 3.56
glycan array binding signal (z-score) [16]: -0.332
glycan array binding signal (z-score) [17]: -0.301
glycan array binding signal (z-score) [18]: 0.086
glycan array binding signal (z-score) [19]: -0.055
glycan array binding signal (z-score) (Gal3S6S(b1-4)GlcNAc6S): 1.17
glycan array binding signal (z-score) (Gal4S6S(b1-4)GlcNAc): 0.461
glycan array binding signal (z-score) (Gal6P(b1-4)GlcNAc): -0.373
glycan array binding signal (z-score) [20]: 2.81
glycan array binding signal (z-score) [21]: 1.11
glycan array binding signal (z-score) [22]: -0.173
glycan array binding signal (z-score) (GlcNAc(b1-3)Man): 0.057
